The text below walks through data of PubChem BioAssay (NCI).

Common to all, as to assay: NCI-60 one-dose screen, 48 h (100 = growth as untreated, 0 = no growth, -100 = all killed)
The test system of one experiment is SR leukemia. The note with it: 10 µM.
The next experiment concerns RPMI-8226 leukemia. Particulars: 10 µM.
The test system of another experiment is OVCAR-8 ovarian. The note with it: 10 µM.
The subject of another experiment is OVCAR-5 ovarian. Particulars: 10 µM.
A further experiment concerns OVCAR-4 ovarian. Particulars: 10 µM.
Another experiment concerns SK-OV-3 ovarian. Particulars: 10 µM.
For another experiment, the system named is IGROV1 ovarian. Particulars: 10 µM.
In another experiment the test system is OVCAR-3 ovarian. Particulars: 10 µM.
For a further experiment, the system named is HS 578T breast. Particulars: 10 µM.
Another experiment relates to NCI/ADR-RES ovarian. Particulars: 10 µM.
In a further experiment the test system is T-47D breast. The note with it: 10 µM.
Another experiment deals with BT-549 breast. Particulars: 10 µM.
The subject of another experiment is MDA-MB-435 melanoma. The note with it: 10 µM.
Another experiment concerns SW-620 colon. The note with it: 10 µM.
The test system of the next experiment is MCF7 breast. The note with it: 10 µM unless noted.
The next experiment has as its system HCT-116 colon. Particulars: 10 µM.
For another experiment, the system named is KM12 colon. Particulars: 10 µM.
The next experiment has as its system HCC-2998 colon. The note with it: 10 µM.

Molecules are shown by their SMILES. The panel holds about 83,000 compounds, 20% with a hit somewhere; the sample as a whole holds those more often.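 Compound tested at a single concentration for 48 hours in 96-well plates; a percent growth value below 10 was scored as active.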 Unmarked numbers belong to inactive results. Calls of active or inactive are those of the source.

In the case of `O=[N+]([O-])c1ccc(S(=O)(=O)NN=C2CCCCC2)cc1`, the growth was 96.9% in the experiment with SR leukemia; 110% with RPMI-8226 leukemia; 101% in the experiment on OVCAR-8 ovarian; 114% with OVCAR-5 ovarian; 99.5% with OVCAR-4 ovarian; 100% in the experiment on SK-OV-3 ovarian. The growth is 103% in the experiment with IGROV1 ovarian; 114% in the experiment on OVCAR-3 ovarian; 141% in the experiment on HS 578T breast; 115% with NCI/ADR-RES ovarian; 107% in the experiment with T-47D breast; 95.5% in the experiment with BT-549 breast. Besides, the growth with MDA-MB-435 melanoma is 114%; in the experiment with SW-620 colon, 114%; with MCF7 breast, 102%; with HCT-116 colon, 97.8%; in the experiment on KM12 colon, 110%.

With `Cc1cc(O)ccc1O`, the growth with SR leukemia is 104%; with RPMI-8226 leukemia, 59.5%; in the experiment with OVCAR-8 ovarian it was 104%; in the experiment on OVCAR-5 ovarian it was 116%; in the experiment with OVCAR-4 ovarian, 98.5%; with SK-OV-3 ovarian it was 112%. Moreover, the growth in the experiment on IGROV1 ovarian is 114%; with OVCAR-3 ovarian it was 110%; in the experiment on HS 578T breast it was 103%; in the experiment on NCI/ADR-RES ovarian, 96.5%; in the experiment with T-47D breast, 101%; with BT-549 breast it was 83.5%. For the same molecule, the growth with SW-620 colon is 117%; in the experiment with MCF7 breast it was 94.7%; in the experiment on HCT-116 colon, 96.4%; in the experiment with HCC-2998 colon, 121%; in the experiment with KM12 colon, 105%.

Regarding `O=C(NN=C1CCCCC1)C(=O)NN=C1CCCCC1`, the growth in the experiment on SR leukemia was 83.7%; with RPMI-8226 leukemia it was 99.6%; in the experiment with OVCAR-8 ovarian, 100%; in the experiment on OVCAR-5 ovarian it was 105%; in the experiment with OVCAR-4 ovarian it was 115%; in the experiment with SK-OV-3 ovarian, 101%. The growth in the experiment with IGROV1 ovarian is 127%; in the experiment on OVCAR-3 ovarian, 123%; in the experiment on HS 578T breast, 115%; in the experiment on NCI/ADR-RES ovarian it was 114%; with T-47D breast, 99.7%; in the experiment with MDA-MB-435 melanoma, 117%. Further, the growth in the experiment on SW-620 colon is 117%; in the experiment with MCF7 breast, 92.5%; with HCT-116 colon it was 106%; with HCC-2998 colon, 113%; with KM12 colon, 105%.

Consider `COc1ccccc1NC(=O)c1cc2cc(Br)ccc2cc1O`, for which the growth is -5.13% (active) with SR leukemia; -29.6% (active) with RPMI-8226 leukemia; 9.55% (active) in the experiment with OVCAR-8 ovarian; 104% in the experiment with OVCAR-5 ovarian; 18.7% with OVCAR-4 ovarian; 1.19% (active) with SK-OV-3 ovarian. The growth is -46% (active) in the experiment with IGROV1 ovarian; 4.13% (active) with OVCAR-3 ovarian; 6.12% (active) in the experiment with HS 578T breast; 5.05% (active) in the experiment with NCI/ADR-RES ovarian; 9.84% (active) in the experiment with T-47D breast; 10.2% with MDA-MB-435 melanoma. Further, the growth with SW-620 colon was 10.9%; with MCF7 breast it was -2.37% (active); in the experiment on HCT-116 colon, 3.77% (active); in the experiment with HCC-2998 colon, 20.1%; in the experiment with KM12 colon it was 9.92% (active).

`CCCNc1ccc(C2=NCCCN2)cc1`: the growth in the experiment on SR leukemia was 96.9%; in the experiment with RPMI-8226 leukemia it was 98.2%; in the experiment on OVCAR-8 ovarian it was 95.4%; with OVCAR-5 ovarian, 101%; in the experiment on OVCAR-4 ovarian, 100%; in the experiment with SK-OV-3 ovarian, 107%. Moreover, the growth is 86% in the experiment with IGROV1 ovarian; 99.2% with OVCAR-3 ovarian; 103% in the experiment on HS 578T breast; 95.2% in the experiment with NCI/ADR-RES ovarian; 97.3% with T-47D breast; 90% in the experiment with BT-549 breast. For the same molecule, the growth in the experiment with MDA-MB-435 melanoma was 95.9%; in the experiment on SW-620 colon it was 102%; in the experiment on MCF7 breast, 97.7%; in the experiment with HCT-116 colon, 97%; with KM12 colon, 94.5%.

As for `Cc1ccccc1N=C(c1ccccc1)C1C(=O)c2ccccc2C1=O`, the growth in the experiment on SR leukemia was 27%; in the experiment on RPMI-8226 leukemia it was 59.9%; in the experiment with OVCAR-8 ovarian it was 97.4%; in the experiment with OVCAR-5 ovarian, 103%; with OVCAR-4 ovarian, 101%; in the experiment with SK-OV-3 ovarian, 61.8%. Moreover, the growth in the experiment on IGROV1 ovarian is 55.3%; with OVCAR-3 ovarian, 71.9%; with HS 578T breast, 83%; with NCI/ADR-RES ovarian, 80.2%; in the experiment with T-47D breast it was 40.4%; in the experiment on BT-549 breast it was 42.6%. For the same molecule, the growth in the experiment on SW-620 colon is 84.3%; with MCF7 breast it was 55.2%; in the experiment on HCT-116 colon it was 46.4%; with HCC-2998 colon, 104%.

Take `CCCCOC(OCCCC)c1ccccc1`: the growth with SR leukemia is 103%; in the experiment on RPMI-8226 leukemia, 110%; in the experiment with OVCAR-8 ovarian, 108%; with OVCAR-5 ovarian it was 107%; in the experiment with OVCAR-4 ovarian, 109%; in the experiment with SK-OV-3 ovarian, 115%. Further, the growth in the experiment with IGROV1 ovarian was 115%; in the experiment with OVCAR-3 ovarian, 105%; with HS 578T breast, 111%; with NCI/ADR-RES ovarian it was 97.9%; with T-47D breast, 100%; with BT-549 breast it was 107%. Also, the growth in the experiment with MDA-MB-435 melanoma was 112%; in the experiment with SW-620 colon it was 110%; in the experiment on MCF7 breast, 97.8%; with HCT-116 colon, 112%; in the experiment on KM12 colon it was 110%.

For `CN(c1ccccc1)c1ncnc2c1ncn2C`, the growth was 98.2% in the experiment with SR leukemia; 106% with RPMI-8226 leukemia; 102% in the experiment on OVCAR-8 ovarian; 121% in the experiment on OVCAR-5 ovarian; 103% in the experiment on OVCAR-4 ovarian; 105% in the experiment on SK-OV-3 ovarian. For the same molecule, the growth was 118% in the experiment on IGROV1 ovarian; 111% in the experiment on OVCAR-3 ovarian; 103% in the experiment on HS 578T breast; 105% with NCI/ADR-RES ovarian; 100% with T-47D breast; 101% with BT-549 breast. Moreover, the growth in the experiment with MDA-MB-435 melanoma is 106%; in the experiment with SW-620 colon it was 97.9%; with MCF7 breast it was 97.8%; in the experiment with HCT-116 colon, 104%; with KM12 colon, 108%.

With `OC(c1ccccn1)C(O)c1ccccn1` (centres undefined), the growth with SR leukemia is 98.7%; in the experiment on RPMI-8226 leukemia it was 108%; with OVCAR-8 ovarian, 102%; in the experiment with OVCAR-5 ovarian it was 90.7%; with OVCAR-4 ovarian, 107%; in the experiment with SK-OV-3 ovarian, 103%. In addition, the growth in the experiment on IGROV1 ovarian is 97.9%; with OVCAR-3 ovarian, 113%; with HS 578T breast, 111%; with NCI/ADR-RES ovarian it was 111%; with T-47D breast it was 109%; in the experiment on BT-549 breast, 106%. Besides, the growth in the experiment with MDA-MB-435 melanoma was 115%; in the experiment with SW-620 colon, 109%; in the experiment on MCF7 breast, 101%; in the experiment on HCT-116 colon it was 106%; in the experiment with KM12 colon, 109%.

With `Cc1cc(N2CCC(N3CCCC3)CC2)nc(/N=C(\N)Nc2ccc(Cl)c(Cl)c2)n1`, the growth with SR leukemia is -54.3% (active); with RPMI-8226 leukemia it was -36.7% (active); in the experiment on OVCAR-8 ovarian, -9.16% (active); in the experiment with OVCAR-5 ovarian it was 19%; with OVCAR-4 ovarian it was -13.2% (active); with SK-OV-3 ovarian, 88.3%. Also, the growth was 12.3% in the experiment on IGROV1 ovarian; 69.7% with OVCAR-3 ovarian; -25.8% (active) in the experiment with HS 578T breast; 30.3% in the experiment on NCI/ADR-RES ovarian; 106% in the experiment with T-47D breast; -98.6% (active) in the experiment with MDA-MB-435 melanoma. The growth was -56% (active) in the experiment with SW-620 colon; -44.7% (active) with MCF7 breast; -93.3% (active) in the experiment with HCT-116 colon; -82.2% (active) with HCC-2998 colon; 9.92% (active) with KM12 colon.
